Assay results published in PubChem BioAssay.
Inconclusive results are not listed. The source made the active and inactive calls. Unless noted, no stated cut-off is given here; in the data, active means percent of DMSO control GFP below about 86%; inactive means the rest, inconclusive results apart.

What was measured:
[1] = yeast TOR pathway RPL19A-GFP modulators, primary screen, cell-based, S. cerevisiae, multiplex flow cytometry (AID 1862);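 further: lower values mimic rapamycin by blocking the RPL19A rise seen in DMSO cells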; conditions: S. cerevisiae RPL19A-GFP strain, flow cytometry fluorescence, 3 h; at 10 µM; stronger effect = lower value
[2] = modulators of MEP2-GFP levels in yeast, primary screen, S. cerevisiae, multiplex flow cytometry (AID 1867;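 active means GFP response, as percent of the DMSO control, above the screen-wide mean plus 3 SD, about 139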;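 further: median GFP channel fluorescence of barcode-gated MEP2-GFP cells measured by flow cytometry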); conditions: S. cerevisiae MEP2-GFP strain, 3 h, at 10 µM, stronger effect = higher value, 100% means same as DMSO wells
[3] = modulators of CIT2-GFP expression in yeast, primary screen, S. cerevisiae, GFP fusion, multiplex flow cytometry (AID 1870;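 active means percent response above a set limit, the screen-wide mean plus 3 SD, cut at about 130% in these data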;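 further: barcoded CIT2-GFP strain pooled with four other GFP strains with rapamycin as positive control; median GFP fluorescence per well over plate mean of DMSO wells so 100% = DMSO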); conditions: 3 h, at 10 µM, stronger effect = higher value
[4] = modulators of LAP4-GFP expression in yeast, primary screen, S. cerevisiae, multiplex flow cytometry (AID 1873;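 active means GFP signal, as percent of the solvent control, above the screen mean plus 3 SD, about 149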); conditions: 3 h, at 10 µM, stronger effect = higher value
[5] = modulators of AGP1-GFP expression in yeast TOR pathway, primary screen, cell-based, multiplex flow cytometry, S. cerevisiae (AID 1887;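 active means GFP signal above the screen-wide mean plus 3 SD, that is over about 124.5% of the solvent control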;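 further: AGP1-GFP fusion strain of S. cerevisiae within a five-strain barcoded multiplex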); conditions: 3 h, at 10 µM, stronger effect = higher value
[6] = inhibitors of CD8+ T cell-vesicle binding, pilot screen, LFA-1/ICAM-1 modulator project, MLPCN validation set, flow cytometry (AID 2523;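 active means response below a set limit, under 55% cells CD8-positive and vesicle-bound, and CD8 cells' 90th-percentile brightness under 279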;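 on vesicle binding response: mean PE anti-B7-1 fluorescence of CD8+ cells relative to row control; 100% = QL9-loaded vesicles with DMSO vehicle in the same plate row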); conditions: 2C mouse CD8+ T cells, at 7 µM, stronger effect = lower value; double positive events: measured here: CD8+/vesicle+ event percentage
[7] = target: Integrin beta-1 (Homo sapiens) + Integrin alpha-4 (Homo sapiens) (UniProt P13612+P05556); experiment: inhibition of HUTS-21 binding to VLA-4, pilot screen, VLA-4 allosteric modulator project, U937 cells, HUTS-21 mAb, flow cytometry, validation set (AID 2674;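 active means inhibition above 50%, about 3 SD of the validation set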;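 further: antibody binding induced by the VLA-4 ligand LDV present at three times its Kd; 0% = LDV ligand with antibody and no compound and 100% = antibody without LDV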); conditions: HUTS-21 LIBS mAb binding, at 6.7 µM, stronger effect = higher value, binding induced by LDV ligand
Sequence of Integrin beta-1 (Homo sapiens) + Integrin alpha-4 (Homo sapiens) (P05556 whole entry, looked up): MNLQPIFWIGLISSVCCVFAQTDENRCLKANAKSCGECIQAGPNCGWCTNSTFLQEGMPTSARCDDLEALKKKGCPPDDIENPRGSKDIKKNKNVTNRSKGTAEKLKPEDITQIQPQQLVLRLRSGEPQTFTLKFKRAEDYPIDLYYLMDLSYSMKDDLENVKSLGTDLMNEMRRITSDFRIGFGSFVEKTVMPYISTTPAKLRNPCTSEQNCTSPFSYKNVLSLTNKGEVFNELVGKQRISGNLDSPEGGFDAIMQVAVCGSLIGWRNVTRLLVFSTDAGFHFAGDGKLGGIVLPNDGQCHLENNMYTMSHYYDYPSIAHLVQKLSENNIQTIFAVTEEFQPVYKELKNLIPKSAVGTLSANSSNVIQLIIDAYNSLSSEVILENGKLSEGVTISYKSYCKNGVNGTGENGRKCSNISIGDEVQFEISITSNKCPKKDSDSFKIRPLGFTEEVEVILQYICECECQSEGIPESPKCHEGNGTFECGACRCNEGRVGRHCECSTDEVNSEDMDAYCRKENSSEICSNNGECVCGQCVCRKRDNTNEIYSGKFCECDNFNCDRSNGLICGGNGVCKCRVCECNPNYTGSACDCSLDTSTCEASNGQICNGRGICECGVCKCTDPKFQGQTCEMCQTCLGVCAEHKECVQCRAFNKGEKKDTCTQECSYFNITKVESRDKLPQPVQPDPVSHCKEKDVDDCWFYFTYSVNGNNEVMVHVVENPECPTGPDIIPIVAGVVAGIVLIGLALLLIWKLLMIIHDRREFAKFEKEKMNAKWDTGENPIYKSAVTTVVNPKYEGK
Sequence of Integrin beta-1 (Homo sapiens) + Integrin alpha-4 (Homo sapiens) (P13612 whole entry, looked up): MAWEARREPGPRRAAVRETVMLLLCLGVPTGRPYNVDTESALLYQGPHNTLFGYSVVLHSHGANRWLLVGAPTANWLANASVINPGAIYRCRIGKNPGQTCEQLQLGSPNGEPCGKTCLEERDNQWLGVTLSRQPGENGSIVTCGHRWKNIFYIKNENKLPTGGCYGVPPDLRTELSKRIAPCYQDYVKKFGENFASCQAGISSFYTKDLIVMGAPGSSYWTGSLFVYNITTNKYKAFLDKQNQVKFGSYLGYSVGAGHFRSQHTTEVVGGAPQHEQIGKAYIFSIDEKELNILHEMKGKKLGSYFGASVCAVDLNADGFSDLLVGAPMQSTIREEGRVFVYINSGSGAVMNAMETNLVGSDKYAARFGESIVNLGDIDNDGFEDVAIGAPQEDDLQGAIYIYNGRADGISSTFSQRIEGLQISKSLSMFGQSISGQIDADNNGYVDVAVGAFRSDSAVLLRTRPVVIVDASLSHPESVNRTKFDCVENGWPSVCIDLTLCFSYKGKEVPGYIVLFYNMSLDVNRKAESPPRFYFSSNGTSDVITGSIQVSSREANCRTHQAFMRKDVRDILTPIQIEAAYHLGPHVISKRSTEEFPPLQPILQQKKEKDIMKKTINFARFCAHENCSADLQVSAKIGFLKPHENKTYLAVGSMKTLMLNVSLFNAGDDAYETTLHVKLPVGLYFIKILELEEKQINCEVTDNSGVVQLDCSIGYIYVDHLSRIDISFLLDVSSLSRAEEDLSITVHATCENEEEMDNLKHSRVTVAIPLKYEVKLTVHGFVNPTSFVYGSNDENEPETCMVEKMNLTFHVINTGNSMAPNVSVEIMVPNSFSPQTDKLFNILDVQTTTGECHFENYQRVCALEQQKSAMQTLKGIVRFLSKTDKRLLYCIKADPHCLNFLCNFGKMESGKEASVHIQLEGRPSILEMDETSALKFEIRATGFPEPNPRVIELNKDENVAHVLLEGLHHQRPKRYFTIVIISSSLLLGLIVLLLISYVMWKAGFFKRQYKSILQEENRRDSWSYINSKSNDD

[8] = superoxide lowering in aged yeast cells, pilot screen, validation compound set (AID 2706;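 active means superoxide response below 65% of plate, a cut near 3 SD across the whole screen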;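 further: yeast exposed to compound for one week at 30 degrees C before staining; 100% = mean of all compound wells on the same plate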); conditions: S. cerevisiae aging, superoxide DHE fluorescence; at 10 µM; stronger effect = lower value
[9] = target: Beta-adrenergic receptor kinase 1 (Homo sapiens) (UniProt P25098); experiment: GRK2 binders displacing RNA aptamer, biochemical, validation, human GRK2, bead flow cytometry (AID 488806;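 active means aptamer binding inhibition above 30%, about 3 SD of noise from non-fluorescent compounds; inactive means inhibition at or below 30%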); conditions: bead-bound GRK2, FAM-aptamer displacement, at 10 µM, stronger effect = higher value
Sequence of Beta-adrenergic receptor kinase 1 (Homo sapiens) (P25098 whole entry, looked up): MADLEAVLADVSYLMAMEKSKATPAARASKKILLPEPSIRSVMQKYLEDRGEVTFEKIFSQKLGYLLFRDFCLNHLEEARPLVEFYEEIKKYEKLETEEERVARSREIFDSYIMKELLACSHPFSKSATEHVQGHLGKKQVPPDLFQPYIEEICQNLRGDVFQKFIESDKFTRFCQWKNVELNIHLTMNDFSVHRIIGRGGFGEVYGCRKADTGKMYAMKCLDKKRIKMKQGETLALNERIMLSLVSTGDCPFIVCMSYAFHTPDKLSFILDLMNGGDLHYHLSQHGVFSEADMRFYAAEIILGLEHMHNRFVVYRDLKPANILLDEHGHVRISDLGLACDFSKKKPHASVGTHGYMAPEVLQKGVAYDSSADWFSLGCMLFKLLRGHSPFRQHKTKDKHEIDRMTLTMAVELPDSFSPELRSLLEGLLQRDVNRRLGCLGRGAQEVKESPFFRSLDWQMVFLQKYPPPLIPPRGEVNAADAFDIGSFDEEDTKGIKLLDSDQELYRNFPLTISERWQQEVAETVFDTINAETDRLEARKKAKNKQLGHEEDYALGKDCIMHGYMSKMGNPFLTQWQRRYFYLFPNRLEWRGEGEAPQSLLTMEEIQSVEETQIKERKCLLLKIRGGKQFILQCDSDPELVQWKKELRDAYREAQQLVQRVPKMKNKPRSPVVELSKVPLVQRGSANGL

[10] = target: Beta-2 adrenergic receptor (Homo sapiens) (UniProt P07550); experiment: beta2AR agonists driving receptor internalization, pilot screen, cell-based, FAP fluorogen, flow cytometry, validation set (AID 504459;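 active means percent response above 42, roughly 3 SD of non-fluorescent test compounds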;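 further: agonist-driven loss of surface beta2AR via internalization measured by FAP dye flow cytometry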); conditions: Am2.2-beta2AR cells, FAP surface receptor flow cytometry; at 10 µM; stronger effect = higher value
Sequence of Beta-2 adrenergic receptor (Homo sapiens) (P07550 whole entry, looked up): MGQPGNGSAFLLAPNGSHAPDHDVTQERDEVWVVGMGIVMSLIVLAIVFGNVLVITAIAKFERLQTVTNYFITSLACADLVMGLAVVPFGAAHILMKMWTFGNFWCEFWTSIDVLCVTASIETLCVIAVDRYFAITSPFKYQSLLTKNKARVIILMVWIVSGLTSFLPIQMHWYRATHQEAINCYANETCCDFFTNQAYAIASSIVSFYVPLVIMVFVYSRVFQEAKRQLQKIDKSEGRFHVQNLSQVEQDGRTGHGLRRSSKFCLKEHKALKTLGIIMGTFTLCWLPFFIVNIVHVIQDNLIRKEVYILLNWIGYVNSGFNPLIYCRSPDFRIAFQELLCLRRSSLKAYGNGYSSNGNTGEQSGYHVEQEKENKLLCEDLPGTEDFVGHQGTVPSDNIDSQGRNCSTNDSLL

[11] = target: AP-2 complex subunit beta (Homo sapiens) (UniProt P63010); experiment: inhibitors of arrestin peptide binding to AP2, pilot screen, biochemical, validation set, GST-AP2 beads, flow cytometry (AID 504541;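 active means inhibition above 54%, about 3 SD of non-fluorescent compounds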;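 further: AP2 carries R879A mutation and is captured from E. coli lysate; bead-bound FITC arrestin peptide fluorescence measuring arrestin peptide binding to AP2; 0% = DMSO wells and 100% = excess unlabeled arrestin peptide control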); conditions: FITC arrestin peptide, at 10 µM, stronger effect = higher value, AP2 beta2 appendage fragment, R879A mutant
Sequence of AP-2 complex subunit beta (Homo sapiens) (P63010 whole entry, looked up, the tested form may be a part, one chain of several): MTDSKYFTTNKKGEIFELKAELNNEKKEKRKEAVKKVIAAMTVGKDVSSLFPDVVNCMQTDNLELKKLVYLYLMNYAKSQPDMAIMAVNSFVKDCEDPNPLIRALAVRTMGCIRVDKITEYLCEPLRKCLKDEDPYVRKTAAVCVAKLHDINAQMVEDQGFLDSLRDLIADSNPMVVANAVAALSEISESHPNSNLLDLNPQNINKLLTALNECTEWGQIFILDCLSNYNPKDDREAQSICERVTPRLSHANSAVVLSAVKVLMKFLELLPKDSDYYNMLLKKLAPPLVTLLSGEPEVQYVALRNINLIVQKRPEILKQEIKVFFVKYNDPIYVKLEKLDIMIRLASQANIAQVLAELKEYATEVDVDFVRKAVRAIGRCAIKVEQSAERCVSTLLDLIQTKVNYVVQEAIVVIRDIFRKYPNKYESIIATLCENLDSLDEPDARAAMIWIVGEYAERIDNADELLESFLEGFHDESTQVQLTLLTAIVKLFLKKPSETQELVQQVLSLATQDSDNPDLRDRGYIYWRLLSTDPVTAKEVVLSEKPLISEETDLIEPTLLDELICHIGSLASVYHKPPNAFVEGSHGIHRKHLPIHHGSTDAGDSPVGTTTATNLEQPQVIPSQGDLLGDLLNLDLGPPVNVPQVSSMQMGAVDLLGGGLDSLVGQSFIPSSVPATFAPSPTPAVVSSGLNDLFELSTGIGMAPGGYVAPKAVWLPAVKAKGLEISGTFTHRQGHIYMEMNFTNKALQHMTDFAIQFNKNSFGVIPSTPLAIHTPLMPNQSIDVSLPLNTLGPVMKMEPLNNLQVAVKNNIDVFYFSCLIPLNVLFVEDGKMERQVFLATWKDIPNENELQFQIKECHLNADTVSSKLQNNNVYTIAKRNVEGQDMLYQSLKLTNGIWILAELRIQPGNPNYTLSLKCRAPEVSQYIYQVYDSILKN

[12] = yeast V-ATPase proton transport modulators, S. cerevisiae, pHLuorin, HTS validation (AID 504600; in the data active means response above about 15%;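 further: plate controls were DMSO for no effect and reference compound for full effect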); conditions: S. cerevisiae pHLuorin cytosolic pH, at 10 µM, stronger effect = higher value
[13] = test system: anti-desmoglein-3 scFv antibody binding to human DSG3; experiment: inhibitors of anti-DSG3 scFv binding to DSG3, pilot screen, biochemical, validation compound set, bead-based, flow cytometry (AID 588368;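 active means binding below the plate cutoff, the plate median minus 3 SD, with a reading above zero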;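 further: signal is the median channel fluorescence of bead-bound GFP antibody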); conditions: Protein G beads, DSG3-Fc, scFv-GFP binding, at 10 µM, stronger effect = lower value
[14] = inhibitors of fungal efflux pumps CDR1, CDR2, MDR1, pilot screen, validation compound set, multiplex, phenotypic (AID 588506;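 active means efflux inhibition above 0.42, the validation set average plus 4 SD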;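 further: Nile Red retained in cells so higher fluorescence means more efflux inhibition; 0 = negative control wells and 1 = enniatin B 25 µM full block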); conditions: S. cerevisiae pump-expressing triplex, Nile Red efflux flow cytometry; at 10 µM; stronger effect = higher value; the pumps come from Candida albicans
[15] = target: ATP-binding cassette sub-family B member 6 (Homo sapiens) (UniProt Q9NP58); experiment: ABCB6 transporter inhibitors, pilot screen, K562-ABCB6 cells, flow cytometry, validation set (AID 588550;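 active means inhibition above the screen-wide mean plus 3 SD, about 51%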;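 further: 0% = DMSO wells and 100% = benzethonium chloride 70 µM positive control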); conditions: K562-ABCB6 porphyrin accumulation, 1 h, at 10 µM, stronger effect = higher value
Sequence of ATP-binding cassette sub-family B member 6 (Homo sapiens) (Q9NP58 whole entry, looked up): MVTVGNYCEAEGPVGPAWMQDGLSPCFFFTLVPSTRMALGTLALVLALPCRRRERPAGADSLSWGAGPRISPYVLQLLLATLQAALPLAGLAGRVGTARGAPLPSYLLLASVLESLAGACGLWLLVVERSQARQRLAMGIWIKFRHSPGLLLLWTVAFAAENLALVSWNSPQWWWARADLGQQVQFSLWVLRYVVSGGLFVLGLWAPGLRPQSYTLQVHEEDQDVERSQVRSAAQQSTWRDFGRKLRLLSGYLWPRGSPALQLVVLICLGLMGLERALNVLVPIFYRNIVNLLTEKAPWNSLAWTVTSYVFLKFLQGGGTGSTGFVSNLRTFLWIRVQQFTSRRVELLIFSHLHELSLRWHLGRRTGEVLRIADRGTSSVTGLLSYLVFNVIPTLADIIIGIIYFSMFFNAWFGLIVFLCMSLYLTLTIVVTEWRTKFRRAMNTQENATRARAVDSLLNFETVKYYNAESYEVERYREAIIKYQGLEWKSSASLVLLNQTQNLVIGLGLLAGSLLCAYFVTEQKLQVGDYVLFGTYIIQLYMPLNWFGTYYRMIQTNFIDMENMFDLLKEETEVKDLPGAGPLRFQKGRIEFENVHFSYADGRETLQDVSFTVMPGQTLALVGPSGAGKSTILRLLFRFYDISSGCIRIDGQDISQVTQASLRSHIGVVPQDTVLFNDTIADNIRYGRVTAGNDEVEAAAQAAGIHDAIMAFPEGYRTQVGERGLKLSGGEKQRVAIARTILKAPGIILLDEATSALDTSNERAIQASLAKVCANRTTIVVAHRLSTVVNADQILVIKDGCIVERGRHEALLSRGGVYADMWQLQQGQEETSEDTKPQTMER

[16] = promoters of myeloid differentiation in arrested cells, primary screen, cell-based, GFP/MAC1 double positive, flow cytometry, validation set (AID 588685;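 active means differentiation response of at least 50%, scaled between solvent and reference control, from cells with both markers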;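 further: compound exposure lasts four days before antibody staining and flow analysis; 0% = DMSO wells and 100% = 5 µM fulvestrant positive control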); conditions: ER-HoxA9 marrow cells, stronger effect = higher value, normalized: vehicle 0, fulvestrant 100

| Compound | percent of DMSO control GFP [1] | GFP response vs DMSO [2] | percent response of DMSO control [3] | GFP response vs DMSO [4] | GFP response, % of DMSO [5] | double positive events [6] | vesicle binding response [6] | inhibition [7] | superoxide response (% of plate) [8] | aptamer binding inhibition [9] | response [10] | inhibition [11] | response [12] | binding (% of control) [13] | efflux inhibition (fraction of control) [14] | inhibition [15] | differentiation response [16] |
| --- | --- | --- | --- | --- | --- | --- | --- | --- | --- | --- | --- | --- | --- | --- | --- | --- | --- |
| CC(=O)N1CCN2C(=O)C1CCCC(=O)c1cc(C(C)C)ccc12 (centres undefined) | 99.5% (inactive) | 90.8% (inactive) | 103% (inactive) | 82.8% (inactive) | 91.2% (inactive) | 55.3% | 234% (inactive) | -4.52% (inactive) | 94.5% (inactive) | 6% (inactive) | 0.52% (inactive) | -5.05% (inactive) | 0.04% (inactive) | 103% (inactive) | -0.24 (inactive) | 9% (inactive) | 20% (inactive) |
| CCc1cc(=O)oc2cc3occ(-c4ccc(OC)c(F)c4)c3cc12 | 96.8% (inactive) | 116% (inactive) | 111% (inactive) | 93% (inactive) | 87.7% (inactive) | 60.2% | 260% (inactive) | 16.2% (inactive) | 88% (inactive) | -1% (inactive) | 25.5% (inactive) | 6.17% (inactive) | 0.45% (inactive) | 107% (inactive) | 0.63 (active) | 15% (inactive) | 10.6% (inactive) |
| COCCOC(=O)C1=C(C)NC(C)=C(C(=O)OC(C)C)C1c1cccc([N+](=O)[O-])c1 (centres undefined) | 102% (inactive) | 105% (inactive) | 111% (inactive) | 94.7% (inactive) | 99.4% (inactive) | 58.9% | 182% (inactive) | 4.73% (inactive) | 106% (inactive) | -1% (inactive) | -6.98% (inactive) | -3.69% (inactive) | 8.68% (inactive) | 97.4% (inactive) | -0.17 (inactive) | -4% (inactive) | -10.5% (inactive) |
| CCN(CC)CCCNC(=O)C1c2ccccc2Oc2ccccc21 | 100% (inactive) | 95.1% (inactive) | 95.4% (inactive) | 89.4% (inactive) | 97.2% (inactive) | 64.1% | 1360% (inactive) | 13% (inactive) | 101% (inactive) | 2% (inactive) | 2.25% (inactive) | 17% (inactive) | -0.98% (inactive) | 101% (inactive) | 0.49 (active) | -2% (inactive) | 26.6% (inactive) |
| OCCN1CCN(CCCN2c3ccccc3Sc3ccc(C(F)(F)F)cc32)CC1 | 104% (inactive) | 104% (inactive) | 92.5% (inactive) | 101% (inactive) | 115% (inactive) | 62.1% | 176% (inactive) | 70.4% (active) | 90.7% (inactive) | -4% (inactive) | 26.4% (inactive) | 13.1% (inactive) | 0.87% (inactive) | 111% (inactive) | -0.04 (inactive) | 11% (inactive) | 0.92% (inactive) |
| CCOc1ccc2oc(-c3ccccc3)c(C(=O)O)c2c1 | 97.8% (inactive) | 108% (inactive) | 100% (inactive) | 110% (inactive) | 105% (inactive) | 65.1% | 204% (inactive) | 5.69% (inactive) | 102% (inactive) | 6% (inactive) | -17.2% (inactive) | 7.05% (inactive) | 1.4% (inactive) | 101% (inactive) | -0.04 (inactive) | 9% (inactive) | 1.91% (inactive) |
| COc1ccc(-c2nc(NC(C)=O)sc2-c2ccc(OC)cc2)cc1 | 104% (inactive) | 101% (inactive) | 99.7% (inactive) | 92.6% (inactive) | 90.9% (inactive) | 65.9% | 232% (inactive) | -2.43% (inactive) | 104% (inactive) | 2% (inactive) | -22.1% (inactive) | -11.5% (inactive) | 0.09% (inactive) | 102% (inactive) | -0.29 (inactive) | 0% (inactive) | 14.4% (inactive) |
